# In the supplement of paper PMC8728848:
# The full list was thinned out, with the strongest signals kept by preference.
# B1: Thrombomodulin Lectin (Mus musculus) (protein)
# chain: LSALAKLQPTGSQCVEHECFALFQGPATFLDASQACQRLQGHLMTVRSSVAADVISLLLSQSSMDLGPWIGLQLPQGCDDPVHLGPLRGFQWVTGDNHTSYSRWARPNDQTAPLCGPLCVTVSTATEAAPGEPAWEEKPCETETQGFLCEFYFTASCRVDPIPVREDTKEEEGAGEPPVSPTPGSPTGPPSARPVLDEPRVPITQNPCPPLKECPPCAAPDLEGGPSVFIFPPKIKDVLMISLSPMVTCVVVDVSEDDPDVQISWFVNNVEVHTAQTQTHREDYNSTLRVVSALPIQHQDWMSGKAFACAVNNRALPSPIEKTISKPRGPVRAPQVYVLPPPAEEMTKKEFSLTCMITGFLPAEIAVDWTSNGRTEQNYKNTATVLDSDGSYFMYSKLRVQKSTWERGSLFACSVVHEGLHNHLTTKTISRSLGK
# Assays:
# Assay in all cases: glycan array binding signal (z-score within array); higher = stronger binding
# Conditions in all cases: glycan notation: IUPAC condensed, linker removed
# [1] = molecular target: Fuc(a1-2)Gal(b1-4)GlcNAc(b1-2)Man(a1-3)[Fuc(a1-2)Gal(b1-4)GlcNAc(b1-2)Man(a1-6)]Man(b1-4)GlcNAc(b1-4)GlcNAc
# How it was run: (§1)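 The binding signal is a Z-score computed within each array. Data were drawn from 3228 arrays in the Consortium for Functional Glycomics database, restricted to those with a known protein sequence. Scores were averaged over arrays of the same protein sequence at different concentrations or buffers, and over linkers, and negative values can be taken as non-binding.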
# [2] = molecular target: Fuc(a1-2)Gal(b1-4)GlcNAc(b1-6)GalNAc
# How it was run: as §1
# Fuc(a1-2)Gal6S(b1-4)Glc = molecular target: Fuc(a1-2)Gal6S(b1-4)Glc
# How it was run: as §1
# [3] = molecular target: Fuc(a1-2)Gal6S(b1-4)Glc6S
# How it was run: as §1
# [4] = molecular target: Fuc(a1-2)[Gal(a1-3)]Gal(b1-4)GlcNAc(b1-2)Man(a1-3)[Fuc(a1-2)[Gal(a1-3)]Gal(b1-4)GlcNAc(b1-2)Man(a1-6)]Man(b1-4)GlcNAc(b1-4)GlcNAc
# How it was run: as §1
# [5] = molecular target: Fuc(a1-2)[Gal(a1-3)]Gal(b1-4)GlcNAc(b1-3)[Fuc(a1-2)[Gal(a1-3)]Gal(b1-4)GlcNAc(b1-6)]GalNAc
# How it was run: as §1
# [6] = molecular target: Fuc(a1-2)[Gal(a1-3)]Gal(b1-4)GlcNAc(b1-6)GalNAc
# How it was run: as §1
# [7] = molecular target: Fuc(a1-2)[Gal(a1-4)]Gal(b1-4)GlcNAc
# How it was run: as §1
# [8] = molecular target: Fuc(a1-2)[GalNAc(a1-3)]Gal
# How it was run: as §1
# [9] = molecular target: Fuc(a1-2)[GalNAc(a1-3)]Gal(b1-4)Glc
# How it was run: as §1
# [10] = molecular target: Fuc(a1-3)[Gal3S(b1-4)]GlcNAc
# How it was run: as §1
# [11] = molecular target: Fuc(a1-3)[GalNAc(b1-4)]GlcNAc
# How it was run: as §1
# Gal(a1-3)Gal(b1-4)Glc = molecular target: Gal(a1-3)Gal(b1-4)Glc
# How it was run: as §1
# Gal(a1-3)GalNAc = molecular target: Gal(a1-3)GalNAc
# How it was run: as §1
# [12] = molecular target: Gal(a1-4)Gal(b1-4)GlcNAc(b1-3)Gal(b1-4)Glc
# How it was run: as §1
# Gal(b1-3)Gal = molecular target: Gal(b1-3)Gal
# How it was run: as §1
# [13] = molecular target: Gal(b1-3)[Fuc(a1-4)]GlcNAc(b1-6)GalNAc
# How it was run: as §1
# [14] = molecular target: Gal(b1-4)GlcNAc(b1-2)Man(a1-3)[Gal(b1-4)GlcNAc(b1-2)Man(a1-6)][Gal(b1-4)GlcNAc(b1-4)]Man(b1-4)GlcNAc(b1-4)[Fuc(a1-6)]GlcNAc
# How it was run: as §1
# [15] = molecular target: Gal(b1-4)GlcNAc(b1-2)[Gal(b1-4)GlcNAc(b1-4)]Man(a1-3)[Gal(b1-4)GlcNAc(b1-2)Man(a1-6)]Man(b1-4)GlcNAc(b1-4)GlcNAc
# How it was run: as §1
# [16] = molecular target: Gal(b1-4)GlcNAc(b1-3)Gal(b1-4)GlcNAc(b1-2)Man(a1-3)[Gal(b1-4)GlcNAc(b1-3)Gal(b1-4)GlcNAc(b1-2)Man(a1-6)]Man(b1-4)GlcNAc(b1-4)[Fuc(a1-6)]GlcNAc
# How it was run: as §1
# Gal(b1-4)GlcNAc6P = molecular target: Gal(b1-4)GlcNAc6P
# How it was run: as §1
# Gal6S(b1-4)Glc = molecular target: Gal6S(b1-4)Glc
# How it was run: as §1
# GalNAc(b1-4)GlcNAc6S = molecular target: GalNAc(b1-4)GlcNAc6S
# How it was run: as §1
# GlcA(b1-6)Gal = molecular target: GlcA(b1-6)Gal
# How it was run: as §1
# [17] = molecular target: GlcNAc(a1-3)Gal(b1-4)GlcNAc
# How it was run: as §1
# [18] = molecular target: GlcNAc(a1-4)Gal(b1-4)GlcNAc(b1-3)Gal(b1-4)[Fuc(a1-3)]GlcNAc(b1-3)Gal(b1-4)[Fuc(a1-3)]GlcNAc
# How it was run: as §1
# [19] = molecular target: GlcNAc(a1-6)Gal(b1-4)GlcNAc
# How it was run: as §1
# [20] = molecular target: GlcNAc(b1-2)Man(a1-3)[GlcNAc(b1-2)Man(a1-6)]Man(b1-4)GlcNAc(b1-4)[Fuc(a1-6)]GlcNAc
# How it was run: as §1
# [21] = molecular target: GlcNAc(b1-3)Gal(b1-4)GlcNAc(b1-3)Gal(b1-4)GlcNAc
# How it was run: as §1
# [22] = molecular target: GlcNAc(b1-3)Gal(b1-4)GlcNAc(b1-3)Gal(b1-4)GlcNAc(b1-2)[GlcNAc(b1-3)Gal(b1-4)GlcNAc(b1-3)Gal(b1-4)GlcNAc(b1-6)]Man(a1-6)[GlcNAc(b1-3)Gal(b1-4)GlcNAc(b1-3)Gal(b1-4)GlcNAc(b1-2)Man(a1-3)]Man(b1-4)GlcNAc(b1-4)[Fuc(a1-6)]GlcNAc
# How it was run: as §1
# [23] = molecular target: GlcNAc(b1-3)Gal(b1-4)GlcNAc(b1-3)Gal(b1-4)GlcNAc(b1-3)Gal(b1-4)GlcNAc(b1-3)Gal(b1-4)GlcNAc(b1-2)Man(a1-3)[GlcNAc(b1-3)Gal(b1-4)GlcNAc(b1-3)Gal(b1-4)GlcNAc(b1-3)Gal(b1-4)GlcNAc(b1-3)Gal(b1-4)GlcNAc(b1-2)Man(a1-6)]Man(b1-4)GlcNAc(b1-4)GlcNAc
# How it was run: as §1
# [24] = molecular target: GlcNAc(b1-4)GlcNAc(b1-4)GlcNAc(b1-4)GlcNAc(b1-4)GlcNAc
# How it was run: as §1
# [25] = molecular target: GlcNAc(b1-4)GlcNAc(b1-4)GlcNAc(b1-4)GlcNAc(b1-4)GlcNAc(b1-4)GlcNAc
# How it was run: as §1
# [26] = molecular target: GlcNAc6S(b1-3)Gal(b1-4)GlcNAc
# How it was run: as §1
# [27] = molecular target: Man(a1-2)Man(a1-2)Man(a1-3)Man
# How it was run: as §1
# [28] = molecular target: Neu5Ac(a2-3)Gal(b1-3)GlcNAc(b1-2)[Neu5Ac(a2-3)Gal(b1-3)GlcNAc(b1-4)]Man(a1-6)[Neu5Ac(a2-3)Gal(b1-3)GlcNAc(b1-2)Man(a1-3)]Man(b1-4)GlcNAc(b1-4)GlcNAc
# How it was run: as §1
# [29] = molecular target: Neu5Ac(a2-3)Gal(b1-3)GlcNAc(b1-3)Gal(b1-3)GlcNAc
# How it was run: as §1
# [30] = molecular target: Neu5Ac(a2-3)Gal(b1-4)GlcNAc(b1-2)Man
# How it was run: as §1
# [31] = molecular target: Neu5Ac(a2-3)[GalNAc(b1-4)]Gal(b1-4)GlcNAc(b1-3)GalNAc
# How it was run: as §1
# [32] = molecular target: Neu5Ac(a2-6)Gal(b1-4)GlcNAc(b1-2)Man(a1-3)[Man(a1-6)]Man(b1-4)GlcNAc(b1-4)GlcNAc
# How it was run: as §1
# [33] = molecular target: Neu5Ac(a2-6)Gal(b1-4)GlcNAc(b1-2)Man(a1-3)[Neu5Ac(a2-3)Gal(b1-4)GlcNAc(b1-2)Man(a1-6)]Man(b1-4)GlcNAc(b1-4)GlcNAc
# How it was run: as §1
# [34] = molecular target: Neu5Ac(a2-6)Gal(b1-4)GlcNAc(b1-2)[Neu5Ac(a2-6)Gal(b1-4)GlcNAc(b1-6)]Man(a1-6)[Neu5Ac(a2-6)Gal(b1-4)GlcNAc(b1-2)Man(a1-3)][GlcNAc(b1-4)]Man(b1-4)GlcNAc(b1-4)GlcNAc
# How it was run: as §1
# [35] = molecular target: Neu5Ac(a2-6)GalNAc(b1-4)GlcNAc
# How it was run: as §1
# [36] = molecular target: Neu5Ac(a2-8)Neu5Ac(a2-3)Gal(b1-3)GalNAc(b1-4)[Neu5Ac(a2-3)]Gal(b1-4)Glc
# How it was run: as §1
# [37] = molecular target: Neu5Ac(a2-8)Neu5Ac(a2-3)Gal(b1-3)GalNAc(b1-4)[Neu5Ac(a2-8)Neu5Ac(a2-3)]Gal(b1-4)Glc
# How it was run: as §1
# [38] = molecular target: Neu5Ac(a2-8)Neu5Ac(a2-3)[Gal(b1-3)GalNAc(b1-4)]Gal(b1-4)Glc
# How it was run: as §1
# [39] = molecular target: Neu5Ac(a2-8)Neu5Ac(a2-8)Neu5Ac(a2-3)Gal(b1-4)Glc
# How it was run: as §1
# Neu5Ac(b2-6)GalNAc = molecular target: Neu5Ac(b2-6)GalNAc
# How it was run: as §1
# [40] = molecular target: Neu5Gc(a2-3)Gal(b1-3)GlcNAc
# How it was run: as §1
binder,measurement,setting,value
B1,glycan array binding signal (z-score),[1],0.621
same,glycan array binding signal (z-score),[2],2.73
same,glycan array binding signal (z-score),Fuc(a1-2)Gal6S(b1-4)Glc,2.72
same,glycan array binding signal (z-score),[3],0.784
same,glycan array binding signal (z-score),[4],2.81
same,glycan array binding signal (z-score),[5],2.22
same,glycan array binding signal (z-score),[6],0.082
same,glycan array binding signal (z-score),[7],0.651
same,glycan array binding signal (z-score),[8],0.693
same,glycan array binding signal (z-score),[9],-0.508
same,glycan array binding signal (z-score),[10],-0.275
same,glycan array binding signal (z-score),[11],0.174
same,glycan array binding signal (z-score),Gal(a1-3)Gal(b1-4)Glc,0.642
same,glycan array binding signal (z-score),Gal(a1-3)GalNAc,-0.598
same,glycan array binding signal (z-score),[12],0.021
same,glycan array binding signal (z-score),Gal(b1-3)Gal,2.2
same,glycan array binding signal (z-score),[13],-0.03
same,glycan array binding signal (z-score),[14],0.267
same,glycan array binding signal (z-score),[15],2.75
same,glycan array binding signal (z-score),[16],1.18
same,glycan array binding signal (z-score),Gal(b1-4)GlcNAc6P,2.7
same,glycan array binding signal (z-score),Gal6S(b1-4)Glc,-1.09
same,glycan array binding signal (z-score),GalNAc(b1-4)GlcNAc6S,0.18
same,glycan array binding signal (z-score),GlcA(b1-6)Gal,1.32
same,glycan array binding signal (z-score),[17],-1.21
same,glycan array binding signal (z-score),[18],0.73
same,glycan array binding signal (z-score),[19],1.09
same,glycan array binding signal (z-score),[20],-0.281
same,glycan array binding signal (z-score),[21],-0.268
same,glycan array binding signal (z-score),[22],2.07
same,glycan array binding signal (z-score),[23],0.151
same,glycan array binding signal (z-score),[24],-1.3
same,glycan array binding signal (z-score),[25],1.17
same,glycan array binding signal (z-score),[26],0.319
same,glycan array binding signal (z-score),[27],-0.544
same,glycan array binding signal (z-score),[28],0.153
same,glycan array binding signal (z-score),[29],-1.59
same,glycan array binding signal (z-score),[30],-1.13
same,glycan array binding signal (z-score),[31],2.15
same,glycan array binding signal (z-score),[32],2.04
same,glycan array binding signal (z-score),[33],-0.553
same,glycan array binding signal (z-score),[34],0.307
same,glycan array binding signal (z-score),[35],-1.18
same,glycan array binding signal (z-score),[36],1.68
same,glycan array binding signal (z-score),[37],-0.913
same,glycan array binding signal (z-score),[38],0.046
same,glycan array binding signal (z-score),[39],3.06
same,glycan array binding signal (z-score),Neu5Ac(b2-6)GalNAc,1.37
same,glycan array binding signal (z-score),[40],-0.635
